Bioassay records deposited in PubChem by National Center for Advancing Translational Sciences (NCATS).
Cycloheximide cs – counter-screen for Shiga toxin inhibitors: cycloheximide protein synthesis inhibition; 12% of 300,000 active; cell reporter, cycloheximide protein synthesis inhibition counterscreen; max response, %; AID 2314; in the data active = max response mostly above about 13%, no sharp cut-off; inactive = mostly below about 14%; also: read at 38.3 µM for the half of the compounds with a filed dose
NS1 function inh – blocks influenza NS1 protein function | Potency, µM (top dose mostly 46.1 µM) | 0.4% of 270,000 active | AID 2326; calls by dose curve; also: actives are rising curves; nearly all actives have a fitted effect of over 50% in size
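Recovery from NS1-induced slow growth read by OD600 in budding yeast switched to galactose assay medium (pH 6.0, -URA) at 1:100 dilution. Compound 23 nl per well; the matching strain lacking NS1 serves as control.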
Pf growth 48h – P. falciparum growth inhibition at 48 hours (one generation) | 5.9% of 310,000 active | Potency, µM (doses to about 28.7 µM), actives largely listed as inhibitors | P. falciparum luciferase growth in erythrocytes, 48 h | AID 504832
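In quantitative HTS format, infected erythrocytes bearing luciferase-reporter parasites were treated for a single generation at 37 C. Luminescence after adding detection reagent served as the growth measure.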
Shiga inhibitor – blocks Shiga toxin action in Vero cells | Vero cells, Shiga toxin protein synthesis inhibition reporter | inhibition, % at 38.7 µM | 9.2% of 290,000 active; in the data active = inhibition mostly above about 28%, no sharp cut-off; inactive = mostly below about 43%
Sm TGR block – S. mansoni TGR enzyme inhibition; Potency, µM (highest dose often 114 µM), hits mostly inhibitors; Q962Y6; 3% of 360,000 active; purified TGR, DTNB reduction, TNB absorbance 405 nm; AID 485364; also: nearly all actives have a fitted effect of over 60% in size
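First, TGR (20 nM dispensed) and NADPH were mixed with compound. Second, a 15 min room-temperature incubation followed. Third, further NADPH and then DTNB were added to start the reaction. Finally, TNB absorbance was monitored kinetically.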
Pf growth 96h – P. falciparum growth inhibition at 96 hour, primary screen for plastid delayed-death inhibitors; AID 504834; Potency, µM (top dose mostly 28.7 µM), most hits filed as inhibitors; 6.9% of 320,000 active; P. falciparum luciferase reporter growth, 96 h
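Two parasite generations (96 h, 37 C, 5% CO2) of compound exposure in infected erythrocytes (0.05% parasitemia, 2% hematocrit). Luciferase-reporter P. falciparum; decreased luminescence indicates inhibited growth, aimed at apicoplast-acting delayed death.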
Numbers stand for hits; . = inactive; ? = inconclusive; / = not tested or not shown; + = active, no number; [ ] = another dose, or the depositor's remark. Rows were chosen to be rich in hits. Some 21% of all compounds tested hit in one or more screens of this group. Unless noted, calls follow the shape of the dose curve; as a rule, active = well fitted curve in the direction sought with a large enough effect; inconclusive = small, poorly fitted or top-dose-only effect, or another doubt; inactive = no such curve, though single readings can be large; an effect the other way counts as inactive or inconclusive.

SMILES | Cycloheximide cs | NS1 function inh | Pf growth 48h | Shiga inhibitor | Sm TGR block | Pf growth 96h
Cc1ccc(-c2nn3c(=O)cc(CN4CCN(C(=O)/C=C/c5ccccc5)CC4)nc3s2)cc1 | / | / | / | / | . | /
Nc1ccc2oc(-c3ccccc3Br)nc2c1 | / | / | / | / | . | /
CC(=O)Nc1ccc(C(=O)Nc2cccc(-c3cnc4ccccc4n3)c2)cc1 | . | / | . | . | . | .
CCOc1ccc(NC(=O)CSc2nc3ccsc3c(=O)n2CCC(=O)O)cc1 | . | . | . | . | . | .
COc1ccc(/C(C)=N/Nc2nccnc2Cl)cc1 | / | / | . | / | . | .
CCCCN1CSC(=S)N(Cc2ccccc2)C1 | / | . | / | / | / | /
Cc1ccc(NC(=O)c2cnn(-c3ccccc3)c2NC(=O)c2ccco2)cc1C | . | . | . | . | . | 11.7µM
COc1ccc(CNCCc2ccccc2F)c(OC)c1C | . | . | 10.4µM | . | . | .
Cc1ccc(NCc2ccccc2-c2nnc(-c3ccccc3Cl)o2)cc1Cl | / | / | / | / | . | /
COc1ccc(-c2[nH]ncc2C(=O)NCc2cccc(F)c2)cc1 | / | / | / | / | . | /
COCCNC(=O)C(=O)Nc1cccc(Br)c1 | 23 | . | / | . | . | .
Oc1ccccc1C(Nc1nccs1)c1ccc2cccnc2c1O (stereo not drawn) | . | . | 1.85µM | . | 1.26µM | 2.62µM
COc1ccc(C(CNC(=O)c2nn(-c3ccccc3)c(=O)c3ccccc23)N2CCOCC2)cc1 (stereo not drawn) | / | / | . | / | . | 10.4µM
C/C(=N\Nc1nccnc1Cl)c1ccc([N+](=O)[O-])cc1 | 40.6 | . | . | 66.1 | . | .
Oc1c(C=Nc2cccnc2)sc2ccccc12 | 50.3 | . | . | 95.0 | . | .
O=C(/C=C/c1ccccc1)Nc1cccnc1Cl | 42 | . | . | 105 | . | .
COC(=O)N1C(=O)[C@](c2ccc(Cl)cc2)(C(C)C)N1C(=O)OC | . | . | . | . | 10µM | .
CNc1nc(NCc2ccccc2)c2ccccc2n1 | . | . | 1.2µM | . | . | ?
CC[C@@]12C(=O)N(c3cccc(Br)c3)C(=O)N1[C@H](c1cccc(C)c1)[C@@H]1C(=O)N(Cc3ccccc3)C(=O)[C@@H]12 | / | / | 4.15µM | / | . | 5.22µM
Cn1nc(C(=O)Nc2ccc(Cl)c(S(=O)(=O)N3CCOCC3)c2)c2ccccc2c1=O | / | / | ? | / | . | ?
CCc1nc2ccc(C(=O)N3CCN(c4ccc(Cl)cc4)CC3)cc2nc1CC | . | . | . | . | . | 5.2µM
O=C(c1ccccc1)C1CCCN(Cc2nc(-c3cnccn3)no2)C1 (stereo not drawn) | . | . | . | . | / | 5.2µM
Cc1ccccc1NC(=S)Nc1ccc2[nH]c(=O)[nH]c2c1 | . | . | . | . | . | .
CCOC(=O)CSC1=NC(=O)/C(=C\c2ccc(Cl)cc2)S1 | 33.8 | . | . | 104.2 | 3.55µM | .
CCOc1ccccc1N(CC(=O)NC1CCCCC1)S(=O)(=O)c1ccc(C)cc1 | . | . | 12µM | . | . | .
SMILES | Cycloheximide cs | NS1 function inh | Pf growth 48h | Shiga inhibitor | Sm TGR block | Pf growth 96h
CCOC(=O)C1=C(CS(=O)(=O)c2ccccc2)NC(=O)NC1c1ccc(OC)c(OC)c1 (stereo not drawn) | . | . | . | . | . | .
COc1cccc([C@@H]2CC=C(C(=O)O)[C@H](c3cccc(Cl)c3)N2S(=O)(=O)c2ccc(C)cc2)c1 | / | / | ? | / | . | 12µM
COc1cccc(N2CC(NC(=O)c3ccc(S(=O)(=O)N4CCCC4)cc3)CC2=O)c1 (stereo not drawn) | / | / | / | / | . | /
COCc1cc(C)nc2c1C(=O)NC(c1ccc(Br)cc1)N2Cc1ccccc1 (stereo not drawn) | / | / | / | / | . | /
Cc1ccc(Nc2c([N+](=O)[O-])c(=O)n(C)c3ccccc23)cc1 | . | . | . | . | . | 1.65µM
O=C(Cn1cnc2onc(-c3ccc(F)cc3)c2c1=O)N1CCN(c2ccccc2F)CC1 | / | / | / | / | . | /
CCc1nccn1CCC(=O)N1CCCC(N2CCN(c3ccccc3C)CC2)C1 (stereo not drawn) | . | . | ? | . | . | .
CCOC(=O)c1sc(=NC(=O)CCSc2ccccc2)n(C)c1C | 17 | . | . | . | . | .
Cc1ccc(O)c(NC(=O)CCCC(=O)O)c1 | . | . | . | . | . | /
CCCCOC(=O)C1=C(N)N2C(=O)C(C)SC2=C(C(=O)OCC)C1c1ccc(O)c(OC)c1 (stereo not drawn) | . | . | ? | . | . | .
CCOC(=O)CON1C(=O)C(=O)N(OCC(=O)OCC)[C@H]2CCCC[C@H]21 | . | . | . | . | . | .
Nc1ccc(Oc2cccc(Oc3ccc(N)cc3)c2)cc1 | . | / | . | . | . | .
O=C(CC12CC3CC(CC(C3)C1)C2)Nc1c(F)cccc1F | . | . | .[0.00184 µM] | . | . | .
Cc1nc2ccc(NC(=O)c3cccs3)cc2s1 | 45 | . | . | 98 | . | .
COc1ccc(C(CNC(=O)c2cccc(S(=O)(=O)N(C)c3ccccc3)c2)N2CCCC2)cc1 (stereo not drawn) | / | / | ? | / | . | ?
O=C(NCc1ccco1)[C@@H]1CCCN1C(=O)c1cccs1 | . | . | . | . | 40µM | /
CCNC(=O)COC(=O)c1ccc(-c2nc3ccccc3s2)s1 | 34 | / | . | 99 | . | .
O=C(c1ccc(OC2CCN(Cc3ccc(C(F)(F)F)cc3)CC2)cc1)N1CCCCC1 | . | . | ? | . | . | ?
Cc1ccc(NC(=O)c2cc(-c3ccco3)on2)cc1 | 41 | . | . | 133 | . | .
Cc1cccc(NC(=O)CN2C(=S)NC(C)(C)CC2C)c1 (stereo not drawn) | . | . | . | . | . | 10µM
O=C(Nc1cccc(Cl)c1)c1ccc2nc(Cc3ccccc3)oc2c1 | / | / | / | / | . | /
CCOC(=O)c1cnn(-c2ccc(C(=O)Nc3ccc(OC(F)(F)F)cc3)cc2)c1N | / | / | / | / | . | /
